MARV entry inh: Marburg virus entry inhibition; Marburg virus pseudotyped entry inhibition, cell reporter; Potency, µM (highest dose often 37.8 µM), for the others: at the highest dose activity change, negative = inhibition, usual class: inhibitors; hit rate 1.8% among 300,000; calls by dose curve; tested in HEK293 cells; also: potency is read from the fitted curve at half-maximal effect; % is scaled to controls: 0 for no effect and ±100 for the full control effect
LASV entry inh: blocks Lassa virus binding to or entry into cells; Lassa virus pseudotype entry inhibition, cell reporter; Potency, µM (titrated, usually from 37.9 µM), without a hit: at the top dose activity change, negative = inhibition, usual class: inhibitors; hit rate 1.2% among 300,000; AID 540256; calls by dose curve; tested in HEK293 cells; also: potency is read from the fitted curve at half-maximal effect; % is scaled to controls: 0 for no effect and ±100 for the full control effect; nearly all actives have a fitted effect of over 50% in size
Vaccinia Venus: vaccinia inhibition (Venus reporter); Vaccinia virus Venus reporter expression, fluorescence; Potency, µM (titrated, usually from 36.5 µM), for the others: top-dose activity change, negative = inhibition, usual class: inhibitors; hit rate 0.46% among 330,000; calls by dose curve; tested in A549 cells; also: potency is read from the fitted curve at half-maximal effect; % is scaled to controls: 0 for no effect and ±100 for the full control effect; nearly all actives have a fitted effect of over 30% in size
VACV mCherry inh: inhibitors of vaccinia virus infection (mCherry reporter signal) | hit rate 0.63% among 310,000 | Potency, µM (series often up to 36.5 µM), without a hit: at the top dose activity change, negative = inhibition, most hits filed as inhibitors | Vaccinia virus mCherry reporter infection, fluorescence; calls by dose curve; tested in A549 cells; also: potency is read from the fitted curve at half-maximal effect; % is scaled to controls: 0 for no effect and ±100 for the full control effect; nearly all actives have a fitted effect of over 35% in size
CHX counter: counter-screen for Shiga toxin inhibitors: cycloheximide protein synthesis inhibition; cell reporter, cycloheximide protein synthesis inhibition counterscreen; max response, %; hit rate 12% among 300,000; AID 2314; in the data active = max response mostly above about 13%, no sharp cut-off; inactive = mostly below about 14%; also: read at 38.3 µM for the half of the compounds with a filed dose; 0% is about no effect
Shiga inhibitor: blocks Shiga toxin action in Vero cells. inhibition, % at 38.7 µM. AID 2315. hit rate 9.2% among 290,000. Vero cells, Shiga toxin protein synthesis inhibition reporter; in the data active = inhibition mostly above about 28%, no sharp cut-off; inactive = mostly below about 43%; also: 0% is about no effect
Active calls of the source: *; i = inactive; ? = inconclusive; nt = no result shown; + = active, no number; [ ] = another dose, or the depositor's remark. The full list was thinned out, with hits kept by preference.

SMILES	MARV entry inh	LASV entry inh	Vaccinia Venus	VACV mCherry inh	CHX counter	Shiga inhibitor
COc1ccc(/C=C/c2nc(N)nc(-c3ccccc3O)n2)cc1OC	?	?	-17.0%	-13.7%	15.2*	3.9
COC1CCN(C(=O)C2CCC(=O)N(C3CCCCCC3)C2)CC1 (stereo not given)	nt	nt	nt	nt	36.5*	51.9*
CC(=O)c1ccc(OCCCOc2cccc3cccnc23)cc1	nt	nt	nt	nt	2.6	-3.5
CCCc1noc(-c2cccc([N+](=O)[O-])c2)n1	-2.1%	10.9%	6.9%	-2.1%	21.8	63.0
O=C(COC(=O)c1c(F)cccc1F)Nc1ccccc1OC(F)F	-15.6%[46.1 µM]	nt	-9.2%	-2.0%	0.6	13.9
O=C(Cn1c(=O)nc(-c2ccccc2)c2cc(Cl)ccc21)Nc1ccc(F)c(Cl)c1	3.3%[46.1 µM]	?	0.9%	-7.8%	nt	nt
O=C(Nc1ccc(S(=O)(=O)N2CCCCC2)cc1)C1CCCCC1	3.5%[46.1 µM]	?	-24.2%	-7.7%	-2.7	21.2
O=C(NCc1nc(-c2ccc(Cl)cc2)no1)c1ccco1	-17.8%[46.1 µM]	16.8%[46.1 µM]	20.4%	5.9%	11.2	5.5
O=C(COc1ccccc1Cl)NCc1ccccc1	-19.1%	-14.4%	1.9%	-8.1%	31.1*	54.0*
Cc1c(C(=O)NCc2cccnc2)oc2ccccc12	-10.3%	0.0%	nt	nt	18.7	-2.7
COc1ccc2nc(Nc3ccc4c(c3)OCO4)sc2c1	-26.6%	-18.0%	nt	nt	38.5*	44.8*
COc1ccc(-c2noc(CSc3nnc(Cc4ccccc4)n3-c3ccc(Cl)cc3)n2)cc1	?	4.11µM*	nt	nt	-1.0	-6.6
Cc1ccc(S(=O)(=O)CC(=O)c2ccc([N+](=O)[O-])cc2)cc1	nt	nt	nt	nt	5.3	-3.7
COc1ccc(C)cc1Nc1n[n+](-c2ccccc2)c(-c2ccc(SC)cc2)s1	nt	nt	-24.6%	-16.3%	41.8*	51.5*
O=C(Nc1nc(-c2ccccc2)cs1)C1COc2ccccc2O1 (stereo not given)	4.6%	-8.4%	-16.6%	nt	7.8	60.2
O=C(NC1CCCCCCC1)c1ccc2c(c1)OCO2	-19.3%	-20.5%	nt	nt	41.8*	47.9*
CC(C)(C)C(=O)Nc1ccccc1C(=O)OCc1cc(=O)n2ccsc2n1	nt	-3.4%[46.1 µM]	-1.1%	-4.3%	nt	nt
Cc1ccc(CC(=O)N2CCN(c3ccccc3F)CC2)cc1	nt	nt	-6.4%	-0.8%	13.1*	55.6
CN(C)/C=N/c1ncc(C(=O)c2ccc(Cl)cc2)s1	0.8%	12.4%	nt	nt	43.0*	57.7*
CCc1nc2ccc(C(=O)Nc3nnc(C)s3)cc2nc1CC	18.7%[46.1 µM]	11.9%	-5.8%	-0.6%	12.3*	16.3
O=c1oc(/C=C/c2ccc([N+](=O)[O-])s2)nc2ccccc12	nt	nt	nt	nt	11.7*	16.5
COc1ccc(S(=O)(=O)Nc2ccccc2C(=O)Nc2nc(-c3ccc(F)cc3)cs2)cc1OC	?	11.2µM*	?	?	1.1	3.9
CCOc1ccc(NC(=O)CCNC(=O)c2ccco2)cc1	12.6%	-18.3%	2.7%	-3.9%	19.3*	13.8
CC(C)C(CCNC(=O)CN1C(=O)c2ccccc2C1=O)c1ccco1 (stereo not given)	2.2%	-11.4%	nt	nt	1.6	-9.4
Cc1ccccc1-c1nc(-c2ccc(Br)o2)no1	?	2.1%[46.1 µM]	0.4%	-1.1%	43.5*	97.3*
SMILES	MARV entry inh	LASV entry inh	Vaccinia Venus	VACV mCherry inh	CHX counter	Shiga inhibitor
Cc1cc(C)c(OCC(=O)OCC(=O)NCCC2=CCCCC2)c(C)c1	6.4%	0.7%[46.1 µM]	-11.1%	-12.7%	nt	nt
COc1cccc(Nc2nnc(SCc3nc4ccccc4s3)s2)c1	26.5%	9.7%	-18.4%	-16.4%	65.2*	109.2*
CNS(=O)(=O)c1ccc(NC(=O)c2ccccn2)cc1	?	?	-16.3%	-13.5%	62.8*	22.9*
CC(=O)/C=C/c1ccccc1	nt	nt	-4.9%	i	nt	nt
O=C(Nc1nc2n(n1)C(c1ccc(F)cc1)C=C(c1ccccc1)N2)c1ccc(Cl)cc1 (stereo not given)	-17.9%[46.1 µM]	-1.4%[46.1 µM]	-17.5%	-14.0%	nt	nt
O=C(Nc1c(C(=O)N2CCN(c3ccccc3)CC2)oc2ccccc12)c1ccc(Br)o1	?	?	-4.6%	i	nt	nt
Brc1ccc(-c2ccccc2)cc1	nt	nt	-8.2%	i	nt	nt
COc1cc2c(NC3CCN(C(C)C)CC3)nc(N3CCCN(C)CC3)nc2cc1OCCOCCN1CCCC1	nt	nt	3.55µM*	?	nt	nt
CN(C)Cc1nnnn1-c1cccc(-n2nnnc2CN(C)C)c1	17.3%[46.1 µM]	16.5%	-2.1%	i	-0.9	0.9
O=c1cc(-c2ccccc2)cc(-c2ccccc2)n1O	nt	nt	?	14.1µM*	nt	nt
Cc1ccn2cc(C(=O)NCc3ccco3)nc2c1	?	?	-7.5%	-15.5%	24.8*	58.0*
Cc1cc(C)n(-c2nnc3c4ccccc4n(C)c3n2)n1	27.2%[46.1 µM]	-0.3%[46.1 µM]	-10.3%	i	44.0*	112.8*
CC(=O)c1cccc(Nc2nc(=O)c3cccnc3s2)c1	-12.7%	0.7%	nt	nt	5.5	6.3
CCOC(=O)c1sc(NC(=O)c2ccc(C)s2)cc1C	-18.9%	?	-21.7%	?	65.1*	68.5*
Cn1nc(-c2ccccc2)nc1-c1ccccc1	nt	nt	-18.2%	-6.1%	nt	nt
Cn1c(=O)c2sccc2n2c(CCC(=O)N3CCN(c4ccc(F)cc4)CC3)nnc12	5.5%[46.1 µM]	-4.2%[46.1 µM]	nt	nt	nt	nt
Cc1ccc(-n2ncc(N(C)C)c(Cl)c2=O)cc1	?	-26.5%	0.0%	i	28.7*	54.9*
CC(=O)c1ccc(OCc2cc(=O)n3ccsc3n2)cc1	?	-8.0%	-14.1%	-1.7%	37.7*	62.6*
O=C1C=C(N2CCCCCC2)C(=O)N1c1ccc(Cl)cc1	?	?	-8.3%	-25.8%	62.3*	175.7*
Cc1cccc(C(=O)Oc2ccc(/C=N/NC(=O)c3ccc(O)cc3)cc2)c1	1.6%	?	-7.2%	-12.2%	24.7*	29.2
c1ccc(CSc2nnc(-c3ccco3)n2Cc2ccco2)cc1	?	?	nt	nt	37.5*	32.0
COc1cc(F)ccc1S(=O)(=O)N1CCN(Cc2ccccc2)CC1	-6.8%	1.9%	-5.9%	-14.6%	1.2	nt
CCn1c(CNC(=O)C23CC4CC(CC(C4)C2)C3)nnc1SCC(=O)Nc1ccc(C)cc1	-18.9%[46.1 µM]	-15.8%[46.1 µM]	-17.9%	-5.9%	nt	nt
COc1ccccc1N(C(=O)c1ccco1)C(C(=O)NC1CCCC1)c1cccs1 (stereo not given)	-5.2%[46.1 µM]	-28.9%	-12.0%	-5.4%	-5.4	20.5
COc1cccc(C(=O)Nc2ccccc2OCc2cc(=O)n3cc(C)ccc3n2)c1	nt	-2.0%[46.1 µM]	-15.9%	-16.4%	nt	nt
Cc1cc(NC(=O)CC(C)C)c(=O)n(Cc2cccc(F)c2)c1	nt	nt	nt	nt	6.3	nt

Screens from PubChem.
